Test in all cases: DAPPL (digital affinity profiling via proximity ligation, sequencing); 10 mM Tris-HCl pH 7.5, 50 mM NaCl, 1 mM DTT, 4% glycerol, room temperature, 30 min; GST-TFs on glutathione beads, 16-mer random dsDNA library, 0.1% formaldehyde crosslink after washing; high values mean tight binding
One assay concerns the target T1, FLI1 (Homo sapiens, UniProt Q01543 1-452).
T1 sequence: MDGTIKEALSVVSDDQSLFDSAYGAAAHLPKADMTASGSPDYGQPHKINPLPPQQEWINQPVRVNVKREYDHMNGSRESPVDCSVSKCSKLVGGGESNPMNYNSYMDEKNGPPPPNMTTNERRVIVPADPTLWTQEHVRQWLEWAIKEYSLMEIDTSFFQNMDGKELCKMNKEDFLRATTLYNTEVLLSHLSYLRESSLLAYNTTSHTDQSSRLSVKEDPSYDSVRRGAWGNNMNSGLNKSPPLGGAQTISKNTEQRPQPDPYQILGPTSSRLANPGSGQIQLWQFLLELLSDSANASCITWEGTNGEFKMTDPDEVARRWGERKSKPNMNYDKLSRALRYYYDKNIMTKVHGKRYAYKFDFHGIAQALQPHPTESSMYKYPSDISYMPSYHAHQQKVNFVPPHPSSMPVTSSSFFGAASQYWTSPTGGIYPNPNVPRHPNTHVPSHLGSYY
As to conditions: protein: recombinant; tags: N-terminal GST; dsDNA, one strand shown. The method in brief:
(§1)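 Sequencing on an Illumina NextSeq500 followed washing, crosslinking with 0.1% formaldehyde, proximity ligation (BsaI/T4 ligase, 1 h, 37 °C) and PCR amplification of pools that had been incubated for 30 min at room temperature with 200 nmole of a random double-stranded 16-mer DNA library in Tris/NaCl/DTT/glycerol buffer. Each pool held DNA-barcoded human transcription factors, expressed in yeast as GST fusions and captured on glutathione beads, plus a tag-only sample. Binding signal is a hexamer's read frequency for a factor divided by its frequency in the tag-only sample.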

For another assay, the target named is T2, ELK1 (Homo sapiens, UniProt P19419 1-428).
T2 sequence: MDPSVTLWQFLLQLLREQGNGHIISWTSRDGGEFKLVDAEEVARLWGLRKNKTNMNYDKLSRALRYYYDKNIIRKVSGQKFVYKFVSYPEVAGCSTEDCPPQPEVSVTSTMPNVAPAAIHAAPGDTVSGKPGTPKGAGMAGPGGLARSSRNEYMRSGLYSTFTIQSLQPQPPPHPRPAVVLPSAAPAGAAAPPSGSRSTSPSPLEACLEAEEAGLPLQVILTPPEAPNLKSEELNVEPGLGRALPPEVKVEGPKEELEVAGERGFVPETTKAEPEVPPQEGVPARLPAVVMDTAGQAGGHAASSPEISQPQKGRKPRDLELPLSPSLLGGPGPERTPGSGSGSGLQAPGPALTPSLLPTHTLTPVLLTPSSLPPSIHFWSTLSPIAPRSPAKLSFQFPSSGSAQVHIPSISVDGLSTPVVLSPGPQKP
As to conditions: protein: recombinant; tags: N-terminal GST; dsDNA, one strand shown. The method in brief: as §1

Another assay has as its target T3, GABPA (Homo sapiens, UniProt Q06546 1-454).
T3 sequence: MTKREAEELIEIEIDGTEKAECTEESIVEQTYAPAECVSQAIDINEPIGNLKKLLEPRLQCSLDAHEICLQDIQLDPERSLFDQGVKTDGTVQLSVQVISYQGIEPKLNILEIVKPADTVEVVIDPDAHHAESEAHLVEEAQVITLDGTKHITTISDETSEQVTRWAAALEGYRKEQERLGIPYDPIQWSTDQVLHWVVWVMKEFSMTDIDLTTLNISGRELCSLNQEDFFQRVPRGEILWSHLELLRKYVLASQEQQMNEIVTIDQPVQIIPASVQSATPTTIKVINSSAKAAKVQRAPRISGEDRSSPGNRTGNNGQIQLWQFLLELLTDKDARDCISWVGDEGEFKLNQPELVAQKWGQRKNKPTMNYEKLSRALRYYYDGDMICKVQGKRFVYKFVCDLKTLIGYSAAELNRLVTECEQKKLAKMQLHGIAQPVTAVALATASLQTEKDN
As to conditions: protein: recombinant; tags: N-terminal GST; dsDNA, one strand shown. Summed up:
as §1

Another assay has as its target T4, ERG (Homo sapiens, UniProt P11308 1-479).
T4 sequence: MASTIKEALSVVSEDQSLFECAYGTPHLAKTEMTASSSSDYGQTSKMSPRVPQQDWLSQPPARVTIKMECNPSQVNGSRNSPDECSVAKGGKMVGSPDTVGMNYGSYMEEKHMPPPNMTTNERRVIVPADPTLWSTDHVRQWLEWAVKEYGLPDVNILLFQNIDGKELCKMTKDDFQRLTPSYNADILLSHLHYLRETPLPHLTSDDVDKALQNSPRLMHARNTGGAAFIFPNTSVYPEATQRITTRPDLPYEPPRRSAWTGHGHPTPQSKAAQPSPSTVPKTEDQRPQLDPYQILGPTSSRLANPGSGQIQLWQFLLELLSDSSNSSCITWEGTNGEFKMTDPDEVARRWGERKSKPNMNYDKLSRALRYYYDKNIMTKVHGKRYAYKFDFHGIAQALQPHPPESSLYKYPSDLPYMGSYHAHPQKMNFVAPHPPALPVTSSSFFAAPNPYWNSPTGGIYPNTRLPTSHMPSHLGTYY
As to conditions: protein: recombinant; tags: N-terminal GST; dsDNA, one strand shown. Summed up:
as §1

The next assay concerns the target ELF1 (Homo sapiens, UniProt P32519 1-619). As to conditions: protein: recombinant; tags: N-terminal GST; dsDNA, one strand shown. The method in brief: as §1
The target in another assay is T5, EHF (Homo sapiens, UniProt Q9NZC4 1-300).
T5 sequence: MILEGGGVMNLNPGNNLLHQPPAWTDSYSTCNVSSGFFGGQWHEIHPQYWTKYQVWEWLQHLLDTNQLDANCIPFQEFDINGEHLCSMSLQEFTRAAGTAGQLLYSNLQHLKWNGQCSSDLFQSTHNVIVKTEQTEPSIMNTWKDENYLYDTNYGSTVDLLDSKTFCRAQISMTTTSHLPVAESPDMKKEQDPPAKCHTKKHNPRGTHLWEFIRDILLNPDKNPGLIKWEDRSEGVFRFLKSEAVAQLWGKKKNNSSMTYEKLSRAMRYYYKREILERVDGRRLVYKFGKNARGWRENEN
As to conditions: protein: recombinant; tags: N-terminal GST; dsDNA, one strand shown. Summed up: as §1

The target in a further assay is SPI1 (Homo sapiens, UniProt P17947 1-270). As to conditions: protein: recombinant; tags: N-terminal GST; dsDNA, one strand shown. The method in brief:
as §1

A further assay has as its target SPIB (Homo sapiens, UniProt Q01892 1-262). As to conditions: protein: recombinant; tags: N-terminal GST; dsDNA, one strand shown. Summed up:
as §1

The target of the next assay is T6, ELK3 (Homo sapiens, UniProt P41970 1-407).
T6 sequence: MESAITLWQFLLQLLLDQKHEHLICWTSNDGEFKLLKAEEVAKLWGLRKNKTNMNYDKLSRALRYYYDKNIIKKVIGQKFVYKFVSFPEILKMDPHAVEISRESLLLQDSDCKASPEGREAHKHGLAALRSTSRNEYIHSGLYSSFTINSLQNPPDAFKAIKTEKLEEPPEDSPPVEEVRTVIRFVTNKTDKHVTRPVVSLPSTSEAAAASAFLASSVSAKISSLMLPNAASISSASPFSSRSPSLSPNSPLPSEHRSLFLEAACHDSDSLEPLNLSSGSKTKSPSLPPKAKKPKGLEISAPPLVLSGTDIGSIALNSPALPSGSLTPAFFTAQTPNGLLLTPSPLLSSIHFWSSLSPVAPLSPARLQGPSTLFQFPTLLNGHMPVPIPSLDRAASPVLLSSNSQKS
As to conditions: protein: recombinant; tags: N-terminal GST; dsDNA, one strand shown. The method in brief:
as §1

For a further assay, the target named is T7, FEV (Homo sapiens, UniProt Q99581 1-238).
T7 sequence: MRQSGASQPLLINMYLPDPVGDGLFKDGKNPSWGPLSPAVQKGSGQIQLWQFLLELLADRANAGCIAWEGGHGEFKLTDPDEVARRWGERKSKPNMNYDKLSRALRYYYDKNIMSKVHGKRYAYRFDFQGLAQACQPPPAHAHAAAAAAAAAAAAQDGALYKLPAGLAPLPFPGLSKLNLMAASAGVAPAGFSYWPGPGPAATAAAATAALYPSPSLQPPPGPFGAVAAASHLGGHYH
As to conditions: protein: recombinant; tags: N-terminal GST; dsDNA, one strand shown. The method in brief:
as §1

The next assay deals with ETV5 (Homo sapiens, UniProt P41161 1-510). As to conditions: protein: recombinant; tags: N-terminal GST; dsDNA, one strand shown. Summed up:
as §1

The target of another assay is HSF1 (Homo sapiens, UniProt Q00613 1-529). As to conditions: protein: recombinant; tags: N-terminal GST; chain copies: 3; dsDNA, one strand shown. Summed up: as §1
Sequence of HSF1 (Q00613 whole entry): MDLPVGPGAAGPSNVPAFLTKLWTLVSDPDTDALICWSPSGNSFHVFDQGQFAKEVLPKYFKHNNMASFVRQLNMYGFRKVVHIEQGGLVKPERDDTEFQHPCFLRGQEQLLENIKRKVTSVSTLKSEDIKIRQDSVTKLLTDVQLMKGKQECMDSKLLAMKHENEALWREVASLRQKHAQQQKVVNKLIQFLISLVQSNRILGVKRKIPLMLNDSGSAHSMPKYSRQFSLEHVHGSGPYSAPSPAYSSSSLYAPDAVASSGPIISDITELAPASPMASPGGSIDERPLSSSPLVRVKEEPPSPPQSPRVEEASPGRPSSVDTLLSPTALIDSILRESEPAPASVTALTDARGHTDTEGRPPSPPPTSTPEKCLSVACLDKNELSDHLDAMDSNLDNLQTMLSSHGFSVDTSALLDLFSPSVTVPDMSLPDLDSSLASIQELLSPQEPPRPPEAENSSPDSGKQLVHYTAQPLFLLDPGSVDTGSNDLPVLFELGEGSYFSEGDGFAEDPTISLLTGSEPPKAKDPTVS
The target in the next assay is T8, SPIC (Homo sapiens, UniProt Q8N5J4 1-248).
T8 sequence: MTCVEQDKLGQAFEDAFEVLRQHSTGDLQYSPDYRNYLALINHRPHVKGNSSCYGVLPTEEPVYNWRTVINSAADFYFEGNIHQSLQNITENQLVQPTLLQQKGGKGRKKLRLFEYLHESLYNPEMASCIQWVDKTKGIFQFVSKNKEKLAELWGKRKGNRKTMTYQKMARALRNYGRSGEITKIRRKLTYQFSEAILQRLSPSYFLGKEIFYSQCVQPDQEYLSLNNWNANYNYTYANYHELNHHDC
As to conditions: protein: recombinant; tags: N-terminal GST; dsDNA, one strand shown. Summed up: as §1

Another assay concerns the target ELF4 (Homo sapiens, UniProt Q99607 1-663). As to conditions: protein: recombinant; tags: N-terminal GST; dsDNA, one strand shown. Summed up: as §1
A further assay addresses T9, ELK4 (Homo sapiens, UniProt P28324-2 1-405).
T9 sequence: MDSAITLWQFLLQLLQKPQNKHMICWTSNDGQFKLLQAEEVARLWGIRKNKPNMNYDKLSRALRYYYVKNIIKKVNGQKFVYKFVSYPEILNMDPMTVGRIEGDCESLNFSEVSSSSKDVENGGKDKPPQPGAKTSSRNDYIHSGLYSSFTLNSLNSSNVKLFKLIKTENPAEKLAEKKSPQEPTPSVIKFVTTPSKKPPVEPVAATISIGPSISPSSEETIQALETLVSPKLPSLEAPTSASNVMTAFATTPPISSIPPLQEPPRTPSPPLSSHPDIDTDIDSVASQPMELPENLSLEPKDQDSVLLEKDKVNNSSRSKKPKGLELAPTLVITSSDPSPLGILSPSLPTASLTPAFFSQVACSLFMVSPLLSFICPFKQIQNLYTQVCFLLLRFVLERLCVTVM
As to conditions: protein: recombinant; tags: N-terminal GST; dsDNA, one strand shown. The method in brief:
as §1

The next assay deals with T10, ETV2 (Homo sapiens, UniProt O00321 1-342).
T10 sequence: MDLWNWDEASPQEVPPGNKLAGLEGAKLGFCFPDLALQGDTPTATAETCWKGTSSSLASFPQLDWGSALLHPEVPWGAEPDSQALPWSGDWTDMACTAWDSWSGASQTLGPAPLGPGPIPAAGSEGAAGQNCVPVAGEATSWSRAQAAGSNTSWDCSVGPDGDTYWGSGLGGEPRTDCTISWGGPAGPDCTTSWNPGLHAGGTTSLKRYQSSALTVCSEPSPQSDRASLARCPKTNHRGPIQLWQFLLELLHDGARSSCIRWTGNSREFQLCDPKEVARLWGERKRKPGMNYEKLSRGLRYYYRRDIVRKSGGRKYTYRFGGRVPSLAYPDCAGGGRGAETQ
As to conditions: protein: recombinant; tags: N-terminal GST; dsDNA, one strand shown. The method in brief: as §1

The target of the next assay is T11, ELF3 (Homo sapiens, UniProt P78545 1-371).
T11 sequence: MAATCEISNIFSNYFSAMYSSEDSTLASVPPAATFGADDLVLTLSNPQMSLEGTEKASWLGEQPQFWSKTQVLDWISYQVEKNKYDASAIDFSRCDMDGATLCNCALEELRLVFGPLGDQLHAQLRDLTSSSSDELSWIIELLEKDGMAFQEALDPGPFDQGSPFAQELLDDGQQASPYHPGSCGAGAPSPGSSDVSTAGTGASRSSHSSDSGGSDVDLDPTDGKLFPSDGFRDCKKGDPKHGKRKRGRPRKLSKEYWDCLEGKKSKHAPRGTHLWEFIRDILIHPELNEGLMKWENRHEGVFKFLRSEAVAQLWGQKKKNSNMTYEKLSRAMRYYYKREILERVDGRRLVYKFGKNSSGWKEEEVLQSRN
As to conditions: protein: recombinant; tags: N-terminal GST; dsDNA, one strand shown. The method in brief: as §1

The target of another assay is ETV1 (Homo sapiens, UniProt P50549 1-477). As to conditions: protein: recombinant; tags: N-terminal GST; dsDNA, one strand shown. Summed up:
as §1

Sequence of ELF4 (Q99607 whole entry): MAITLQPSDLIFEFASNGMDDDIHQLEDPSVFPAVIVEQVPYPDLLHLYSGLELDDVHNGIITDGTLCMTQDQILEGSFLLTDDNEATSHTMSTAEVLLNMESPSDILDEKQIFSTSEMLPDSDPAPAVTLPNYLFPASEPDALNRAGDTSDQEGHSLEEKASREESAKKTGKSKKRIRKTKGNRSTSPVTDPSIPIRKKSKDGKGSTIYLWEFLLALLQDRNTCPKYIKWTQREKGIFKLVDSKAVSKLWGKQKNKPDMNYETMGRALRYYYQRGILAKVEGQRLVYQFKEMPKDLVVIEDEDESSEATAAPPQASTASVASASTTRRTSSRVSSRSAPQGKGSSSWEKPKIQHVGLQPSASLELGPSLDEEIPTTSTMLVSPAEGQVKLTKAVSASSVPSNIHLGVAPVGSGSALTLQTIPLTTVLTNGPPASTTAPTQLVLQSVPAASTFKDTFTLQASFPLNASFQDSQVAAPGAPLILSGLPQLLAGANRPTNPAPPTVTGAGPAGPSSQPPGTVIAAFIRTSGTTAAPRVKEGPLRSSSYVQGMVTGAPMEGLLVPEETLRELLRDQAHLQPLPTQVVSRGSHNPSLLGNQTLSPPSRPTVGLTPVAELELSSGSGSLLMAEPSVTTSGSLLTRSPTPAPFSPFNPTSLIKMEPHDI
Sequence of SPIB (Q01892 whole entry): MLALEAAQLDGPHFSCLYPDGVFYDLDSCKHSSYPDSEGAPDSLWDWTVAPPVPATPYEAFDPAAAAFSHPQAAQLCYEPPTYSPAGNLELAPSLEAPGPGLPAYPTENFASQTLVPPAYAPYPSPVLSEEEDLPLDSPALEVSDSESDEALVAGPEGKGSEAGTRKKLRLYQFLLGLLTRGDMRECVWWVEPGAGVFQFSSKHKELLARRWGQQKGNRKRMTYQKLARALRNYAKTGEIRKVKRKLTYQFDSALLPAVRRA
Sequence of ELF1 (P32519 whole entry): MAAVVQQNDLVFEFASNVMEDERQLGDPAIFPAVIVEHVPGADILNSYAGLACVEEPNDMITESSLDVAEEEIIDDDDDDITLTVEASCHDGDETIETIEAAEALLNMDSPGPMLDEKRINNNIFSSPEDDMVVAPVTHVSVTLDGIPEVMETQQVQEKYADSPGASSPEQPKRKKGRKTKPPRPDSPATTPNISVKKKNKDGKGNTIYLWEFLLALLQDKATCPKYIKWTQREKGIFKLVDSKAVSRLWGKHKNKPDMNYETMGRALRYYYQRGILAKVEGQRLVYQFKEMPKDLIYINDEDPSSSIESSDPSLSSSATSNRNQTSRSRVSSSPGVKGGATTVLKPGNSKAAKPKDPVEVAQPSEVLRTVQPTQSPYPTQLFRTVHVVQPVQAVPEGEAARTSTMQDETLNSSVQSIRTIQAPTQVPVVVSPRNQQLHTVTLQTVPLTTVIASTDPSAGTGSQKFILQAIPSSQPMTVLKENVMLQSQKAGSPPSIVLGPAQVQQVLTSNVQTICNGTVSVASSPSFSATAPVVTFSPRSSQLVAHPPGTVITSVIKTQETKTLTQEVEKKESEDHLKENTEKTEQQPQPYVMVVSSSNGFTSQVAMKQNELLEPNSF
Sequence of ETV1 (P50549 whole entry): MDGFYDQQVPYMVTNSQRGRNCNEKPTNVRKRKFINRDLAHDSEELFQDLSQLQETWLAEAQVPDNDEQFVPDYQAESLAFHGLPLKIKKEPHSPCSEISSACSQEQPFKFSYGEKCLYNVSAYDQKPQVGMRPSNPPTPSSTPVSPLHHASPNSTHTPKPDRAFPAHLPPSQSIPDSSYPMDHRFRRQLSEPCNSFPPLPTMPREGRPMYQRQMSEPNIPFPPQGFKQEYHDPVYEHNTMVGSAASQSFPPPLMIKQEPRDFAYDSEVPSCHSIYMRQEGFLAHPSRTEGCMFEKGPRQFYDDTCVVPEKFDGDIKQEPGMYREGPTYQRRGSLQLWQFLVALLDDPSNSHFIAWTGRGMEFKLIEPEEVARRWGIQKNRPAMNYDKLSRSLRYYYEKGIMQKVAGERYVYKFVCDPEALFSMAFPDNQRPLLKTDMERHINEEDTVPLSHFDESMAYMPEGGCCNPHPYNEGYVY
Sequence of ETV5 (P41161 whole entry): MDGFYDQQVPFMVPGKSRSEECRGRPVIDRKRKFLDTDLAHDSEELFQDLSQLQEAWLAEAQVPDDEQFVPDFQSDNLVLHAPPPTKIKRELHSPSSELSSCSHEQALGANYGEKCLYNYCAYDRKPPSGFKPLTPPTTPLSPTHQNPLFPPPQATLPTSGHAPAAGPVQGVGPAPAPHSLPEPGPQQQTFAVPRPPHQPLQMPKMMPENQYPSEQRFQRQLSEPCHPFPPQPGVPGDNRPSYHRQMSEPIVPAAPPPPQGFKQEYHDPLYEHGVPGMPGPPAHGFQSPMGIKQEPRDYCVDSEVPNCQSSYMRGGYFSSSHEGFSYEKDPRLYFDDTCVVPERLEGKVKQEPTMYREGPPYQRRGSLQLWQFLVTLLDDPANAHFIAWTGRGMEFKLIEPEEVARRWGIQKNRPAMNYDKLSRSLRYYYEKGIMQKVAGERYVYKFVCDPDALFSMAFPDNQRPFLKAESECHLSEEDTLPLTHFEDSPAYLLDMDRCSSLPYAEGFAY

In the case of ACGGAA, the binding signal was 1.66 fold enrichment (6-mer frequency, TF over GST control) with FLI1; 1.69 fold enrichment (6-mer frequency, TF over GST control) in the assay with ELK1; 1.58 fold enrichment (6-mer frequency, TF over GST control) with GABPA; 1.93 fold enrichment (6-mer frequency, TF over GST control) in the assay with ERG; 1.62 fold enrichment (6-mer frequency, TF over GST control) in the assay with ELF1; 2 fold enrichment (6-mer frequency, TF over GST control) with EHF. Also, the binding signal was 2.02 fold enrichment (6-mer frequency, TF over GST control) with SPI1; 1.93 fold enrichment (6-mer frequency, TF over GST control) in the assay with SPIB; 1.94 fold enrichment (6-mer frequency, TF over GST control) in the assay with ELK3; 1.83 fold enrichment (6-mer frequency, TF over GST control) with FEV; 1.94 fold enrichment (6-mer frequency, TF over GST control) in the assay with ETV5; 1.01 fold enrichment (6-mer frequency, TF over GST control) with HSF1. Further, the binding signal was 1.69 fold enrichment (6-mer frequency, TF over GST control) with SPIC; 1.61 fold enrichment (6-mer frequency, TF over GST control) with ELF4; 1.5 fold enrichment (6-mer frequency, TF over GST control) in the assay with ELK4; 1.75 fold enrichment (6-mer frequency, TF over GST control) with ETV2; 1.89 fold enrichment (6-mer frequency, TF over GST control) with ELF3; 1.85 fold enrichment (6-mer frequency, TF over GST control) with ETV1.

The record behind these values is article PMC7862700, “An all-to-all approach to the identification of sequence-specific readers for epigenetic DNA modifications on cytosine”.
